Source: PubChem BioAssay (NCATS)
Results filed as inconclusive are left out. Active and inactive are the calls of the source. Unless noted, the call rests on the fitted dose curve; in most records, active means well fitted curve in the direction sought with a large enough effect; inconclusive means small, poorly fitted or top-dose-only effect, or another doubt; inactive means no such curve, though single readings can be large; an effect the other way counts as inactive or inconclusive. Residues, ends and D or L forms follow the SMILES beside them.

Experiments:
[1] = molecular target: Lysosomal acid glucosylceramidase (Homo sapiens) (UniProt P04062); test: Glucocerebrosidase-p2 (AID 348; in the data active means potency below about 10 µM; further: potency means the concentration at half of the fitted maximal effect); conditions: purified GBA, blue fluorogenic substrate, 40 min
Procedure, shortened: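 Normal human glucocerebrosidase (0.2 nM) with blue fluorogenic substrate (80 uM final) in citrate/phosphate pH 5.9 with 10mM sodium taurocholate, 0.01% tween-20; 40 min RT, NaOH/glycine stop; fluorescence Ex 365/Em 440; AC50 from a titration from 0.6 nM upwards.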

[2] = AP1 Signaling Pathway (AID 357; active means well fitted curve in either direction with a large enough effect, not every such curve was filed as active;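 further: ME-180 reporter cells stimulated with EGF at its EC50 level; on the % scale 0 is the no-effect control and ±100 the full control effect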); conditions: ME-180 AP-1-bla reporter, EGF-induced, beta-lactamase ratio, 5 h; at 7.69 µM (top of the series) unless noted
Procedure, shortened: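 Beta-lactamase reporter under AP-1 response element, ME-180 background. Stimulus: EC50 EGF. Compound exposure 5 h, 37 °C. Detection: CCF4, 2.5 h RT, 460/530 nm. Values: AC50 from titration.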

[3] = molecular target: Cytochrome P450 1A2 (Homo sapiens) (UniProt P05177); test: p450-cyp1a2 (AID 410; calls by dose curve; further: potency means the concentration at half of the fitted maximal effect)
Procedure, shortened: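 Read-out is luminescence from luciferin produced by CYP1A2 demethylation of Luciferin-ME (100uM, at Km). Detection reagent stopped the 60 min NADPH-dependent reaction; signals were normalized to 57 uM furafylline.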

[4] = molecular target: Glucocorticoid receptor (Homo sapiens) (UniProt P04150); test: GR-GFP Redistribution (AID 450;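 active means compounds whose dose series gives a full or clear partial fitted curve of increased nuclear translocation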; further: potency means the concentration at half of the fitted maximal effect); conditions: U2OS GR-GFP nuclear translocation, laser cytometry, 2 h
[5] = molecular target: Glucocorticoid receptor (Homo sapiens) (UniProt P04150); test: GR-EFC Redistribution (AID 451; calls by dose curve; further: potency means the concentration at half of the fitted maximal effect); conditions: CHO-K1 GR-EFC translocation, beta-gal luminescence, 2 h
Procedure, shortened: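 Translocation of GR-ED fusion to nuclear EA restores b-gal, read by luminescence after 1 h room-temperature detection. Engineered CHO-K1 biosensor cells, 1,000/well, exposed 2 h at 37 C to titrations up to 46 uM final.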

[6] = molecular target: Mitogen-activated protein kinase 10 (Mus musculus) (UniProt Q61831); test: JNK3 AlphaScreen Assay (AID 530; active means well fitted curve in either direction with a large enough effect, not every such curve was filed as active;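 further: kinase came from lysate of stimulated human HepG2 cells; signal reports phosphorylation of biotinylated GST-cJun 1-79 at Ser73 with 10 µM ATP; on the % scale 0 is the no-effect control and ±100 the full control effect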)
Procedure, shortened: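 Kinase buffer: 20 mM Tris-HCl pH 7.6, 10 mM MgCl2, 1 mM DTT, 0.1 mM Na3VO4, 0.01% Tween-20; ATP 10 uM. Substrate biotin-GST-cJun(1-79), enzyme from activated HepG2 lysates. Detection by Ser73 phospho-antibody AlphaScreen.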

[7] = molecular target: 3',5'-cyclic-AMP phosphodiesterase 4B (Homo sapiens) (UniProt Q07343); test: qHTS Assay for Inhibitors of PDE-IV (AID 607; active means well fitted activation curve with a large enough effect in the main read-out, with a control signal flat, not every such curve was filed as active; further: % of control where 0% means no effect)
Procedure, shortened: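 Live HEK293 cells with a modified cyclic nucleotide-gated (CNG) channel report intracellular cAMP via membrane-potential dye fluorescence (ex 535/em 590 nm). Endogenous PDE-IV was targeted. Compounds were tested at up to 22.9 uM final; RO 20-1724 100 uM served as control.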

[8] = qHTS Assay for Identification of Small Molecule Agonists for Hypoxia Response Element Signaling Pathway (AID 914; active means well fitted activation curve with a large enough effect in the signal ratio, with a control signal flat, not every such curve was filed as active; the % refers to the signal ratio; further: potency means the concentration at half of the fitted maximal effect); conditions: ME-180 HRE-bla reporter, beta-lactamase ratio, CoCl2, 17 h; activation: stronger effect = higher value
Procedure, shortened: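 In Opti-MEM containing 0.5% dialyzed FBS and 10 mM HEPES, ME-180 HRE-bla cells received a compound titration and EC50 CoCl2. They were incubated 17 hours, then CCF4-loaded 2.5 hours at room temperature before ratio reading.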

[9] = qHTS Assay for Lipid Storage Modulators (AID 1519; calls by dose curve); conditions: Drosophila S3 cells, BODIPY lipid droplet/cell ratio, laser cytometry, cells loaded with oleic acid; for activity change, negative = inhibition: at 57.5 µM (top of the series)
Procedure, shortened: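 Cells seeded at 5,000 per well were treated with compounds over a concentration series and loaded with oleic acid (400 uM, as added). Lipid droplet fluorescence (488 nm excitation, 500-530 nm channel) was read by laser-scanning cytometry and normalized to 20 uM Triacsin C.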

[10] = molecular target: Dual specificity protein kinase CLK4 (Homo sapiens) (UniProt Q9HAZ1); test: qHTS Assay for Inhibitors of CDC-like Kinase 4 (Kinase-Glo Assay) (AID 1770); further: on the % scale 0 is the no-effect control and ±100 the full control effect; nearly all actives have a fitted effect of over 65% in size
Procedure, shortened: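 Substrate mix (RS peptide 100 uM, ATP 1 uM) dispensed, compound pinned in, then Clk4 added to 25 nM final. Incubated 4.5 h at RT; Kinase-Glo reagent added, luminescence read after 5 min.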

[11] = molecular target: Dual specificity protein kinase CLK4 (Homo sapiens) (UniProt Q9HAZ1); test: qHTS Assay for Inhibitors of CDC-like Kinase 4 (ADP-Glo Assay) (AID 1771); further: on the % scale 0 is the no-effect control and ±100 the full control effect; nearly all actives have a fitted effect of over 70% in size
Procedure, shortened: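 In this ADP-Glo format, 1 uM ATP and 100 uM RS peptide served as substrates for 25 nM Clk4 in Mg2+/EGTA/DTT/Triton buffer; reactions ran 1 hr at room temperature before luminescent ADP quantification.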

[12] = molecular target: Dual specificity protein kinase CLK4 (Homo sapiens) (UniProt Q9HAZ1); test: qHTS Assay for Inhibitors of CDC-like Kinase 4 (ADP-FP Assay) (AID 1795);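 further: recombinant human CLK4 phosphorylating RS repeat peptide at 1 µM ATP; on the % scale 0 is the no-effect control and ±100 the full control effect; nearly all actives have a fitted effect of over 60% in size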
Procedure, shortened: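 Clk4 6.25 nM; RS peptide 100 uM; ATP 1 uM; 25 mM Tris pH 7.5, 10 mM MgCl2; 1 h reaction. ADP detected via antibody/orange tracer FP displacement; TG003 positive control.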

[13] = Counterscreen qHTS for small molecule stabilizers of the endoplasmic reticulum resident proteome: GLuc-NoTag assay (AID 1508627);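 further: SH-SY5Y cells given compound then 100 nM thapsigargin to empty ER calcium; 0% = thapsigargin alone and -100% = DMSO vehicle control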
Procedure, shortened: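 Counterscreen line: SH-SY5Y-GLuc-NoTag cells, treated with compound 19 hr before a 4 hr, 100 nM thapsigargin calcium depletion. Secreted Gaussia luciferase in the medium was measured by luminescence after coelenterazine was added (0.07x final), with cells unlysed.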

[14] = Confirmatory qHTS for small molecule stabilizers of the endoplasmic reticulum resident proteome: Secreted ER Calcium Modulated Protein (SERCaMP) assay (AID 1508628); further: nearly all actives have a fitted effect of over 40% in size; further: potency means the concentration at half of the fitted maximal effect
Procedure, shortened: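 GLuc-SERCaMP-expressing SH-SY5Y cells, pretreated 16 h with compound, are challenged with thapsigargin to empty ER calcium stores; after 4 h, coelenterazine is added directly to the medium and luminescence is imaged.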

[15] = NFAT Signaling Pathway (AID 444; active means well fitted curve in either direction with a large enough effect, not every such curve was filed as active;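 further: carbachol stimulus at about its EC50 of 1 µM final; on the % scale 0 is the no-effect control and ±100 the full control effect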); conditions: Jurkat NFAT-bla M1, carbachol, beta-lactamase ratio, 5 h; at 7.69 µM (top of the series) unless noted
Procedure, shortened: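 Read-out: CCF4 FRET ratio (460 nm/530 nm) after 1 h RT dye loading, used for %activity and AC50 from titration series. Cells: Jurkat NFAT-β-lactamase/M1 line, treated with compound plus 1 uM carbachol for 5 h, 37 °C.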

[16] = Stat Signaling Pathway (AID 446; active means well fitted curve in either direction with a large enough effect, not every such curve was filed as active;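 further: ME-180 cervical cancer cells given 40 pM IL-6 alongside compound; SIE-controlled beta-lactamase reporter measured as 460/530 nm FRET emission ratio; on the % scale 0 is the no-effect control and ±100 the full control effect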); conditions: ME-180 (cervical carcinoma) SIE beta-lactamase reporter, IL-6 stimulated, 5 h; at 7.69 µM (top of the series) unless noted
Procedure, shortened: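 Overnight-plated ME-180 cells bearing a STAT Inducible Element beta-lactamase reporter; 5 h co-exposure to compound and 40 pM IL-6; values normalized to 300 pM IL-6 and 125 nM JAK inhibitor controls.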

[17] = Cell Viability qHTS for small molecule stabilizers of the endoplasmic reticulum resident proteome (AID 1508629); conditions: cell viability counter-screen, 100 nM thapsigargin for final 4 h;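 further: compound exposure about 46 h in total before the viability read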; further: potency means the concentration at half of the fitted maximal effect
[18] = molecular target: Ubiquitin carboxyl-terminal hydrolase 1 (Homo sapiens) (UniProt O94782); test: Inhibitors of USP1/UAF1: Pilot qHTS (AID 504865);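 further: rhodamine fluorescence freed from ubiquitin-rhodamine substrate followed over time; top concentration of the series differs between compounds; on the % scale 0 is the no-effect control and ±100 the full control effect; nearly all actives have a fitted effect of over 35% in size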
Procedure, shortened: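 In 50mM HEPES pH 7.8 containing 0.5mM EDTA, 1mM TCEP, 0.1 mg/ml BSA and 0.01% Tween-20, 1nM USP1/UAF1 is exposed to compound for 15 min, then Ub-Rho (150nM final) is added and fluorescence is read over time.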

[19] = measured here: cell count channel max response
[20] = measured here: lipid channel max response

Chain of Glucocorticoid receptor (Homo sapiens) (P04150 whole entry, looked up, the tested form may be a part): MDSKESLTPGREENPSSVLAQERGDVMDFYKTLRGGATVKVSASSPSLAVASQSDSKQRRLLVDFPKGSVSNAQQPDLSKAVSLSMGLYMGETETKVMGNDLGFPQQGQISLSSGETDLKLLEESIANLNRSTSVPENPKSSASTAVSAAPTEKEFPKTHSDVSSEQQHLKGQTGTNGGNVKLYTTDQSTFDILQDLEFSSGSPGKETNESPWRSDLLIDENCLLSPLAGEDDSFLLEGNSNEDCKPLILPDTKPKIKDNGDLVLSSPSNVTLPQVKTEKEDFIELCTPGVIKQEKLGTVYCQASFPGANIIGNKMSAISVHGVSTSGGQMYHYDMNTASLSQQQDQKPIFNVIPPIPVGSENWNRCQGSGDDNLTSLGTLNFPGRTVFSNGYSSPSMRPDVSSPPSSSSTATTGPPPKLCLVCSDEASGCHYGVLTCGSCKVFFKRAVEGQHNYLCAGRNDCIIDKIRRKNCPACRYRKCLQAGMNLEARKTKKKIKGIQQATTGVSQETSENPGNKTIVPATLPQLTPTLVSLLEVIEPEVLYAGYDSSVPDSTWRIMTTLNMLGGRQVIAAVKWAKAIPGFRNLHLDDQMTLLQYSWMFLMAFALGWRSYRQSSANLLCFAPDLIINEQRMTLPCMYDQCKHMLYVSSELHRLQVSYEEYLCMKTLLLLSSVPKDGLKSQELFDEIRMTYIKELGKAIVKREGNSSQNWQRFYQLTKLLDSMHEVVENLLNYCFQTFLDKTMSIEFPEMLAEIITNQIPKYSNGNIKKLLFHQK
Chain of Lysosomal acid glucosylceramidase (Homo sapiens) (P04062 whole entry, looked up): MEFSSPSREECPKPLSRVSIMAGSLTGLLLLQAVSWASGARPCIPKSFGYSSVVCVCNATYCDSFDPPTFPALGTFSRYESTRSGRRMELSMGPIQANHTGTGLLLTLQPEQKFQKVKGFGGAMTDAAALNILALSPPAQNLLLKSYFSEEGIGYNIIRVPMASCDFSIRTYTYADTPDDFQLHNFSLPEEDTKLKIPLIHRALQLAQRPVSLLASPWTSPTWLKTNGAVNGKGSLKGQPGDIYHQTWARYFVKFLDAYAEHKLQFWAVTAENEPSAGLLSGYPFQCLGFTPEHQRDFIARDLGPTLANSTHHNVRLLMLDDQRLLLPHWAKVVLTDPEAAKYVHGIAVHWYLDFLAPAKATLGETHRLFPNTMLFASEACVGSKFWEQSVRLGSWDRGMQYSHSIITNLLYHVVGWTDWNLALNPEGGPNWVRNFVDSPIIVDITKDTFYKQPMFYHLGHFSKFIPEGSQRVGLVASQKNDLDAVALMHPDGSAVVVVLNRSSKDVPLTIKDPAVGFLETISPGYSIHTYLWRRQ
Chain of Dual specificity protein kinase CLK4 (Homo sapiens) (Q9HAZ1 whole entry, looked up): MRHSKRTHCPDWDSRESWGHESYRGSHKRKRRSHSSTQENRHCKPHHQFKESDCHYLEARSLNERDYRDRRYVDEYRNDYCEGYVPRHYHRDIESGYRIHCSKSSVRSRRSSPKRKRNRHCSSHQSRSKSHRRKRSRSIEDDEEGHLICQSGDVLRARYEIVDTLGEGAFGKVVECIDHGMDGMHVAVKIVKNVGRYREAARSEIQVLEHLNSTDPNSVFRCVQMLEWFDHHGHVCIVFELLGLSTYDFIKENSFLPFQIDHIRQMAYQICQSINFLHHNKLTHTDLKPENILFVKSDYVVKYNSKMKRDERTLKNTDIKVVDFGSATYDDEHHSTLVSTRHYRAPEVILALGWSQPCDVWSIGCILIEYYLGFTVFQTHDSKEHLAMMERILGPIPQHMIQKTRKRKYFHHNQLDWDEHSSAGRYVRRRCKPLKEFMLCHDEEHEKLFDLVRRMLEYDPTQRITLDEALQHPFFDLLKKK
Chain of 3',5'-cyclic-AMP phosphodiesterase 4B (Homo sapiens) (Q07343 whole entry, looked up): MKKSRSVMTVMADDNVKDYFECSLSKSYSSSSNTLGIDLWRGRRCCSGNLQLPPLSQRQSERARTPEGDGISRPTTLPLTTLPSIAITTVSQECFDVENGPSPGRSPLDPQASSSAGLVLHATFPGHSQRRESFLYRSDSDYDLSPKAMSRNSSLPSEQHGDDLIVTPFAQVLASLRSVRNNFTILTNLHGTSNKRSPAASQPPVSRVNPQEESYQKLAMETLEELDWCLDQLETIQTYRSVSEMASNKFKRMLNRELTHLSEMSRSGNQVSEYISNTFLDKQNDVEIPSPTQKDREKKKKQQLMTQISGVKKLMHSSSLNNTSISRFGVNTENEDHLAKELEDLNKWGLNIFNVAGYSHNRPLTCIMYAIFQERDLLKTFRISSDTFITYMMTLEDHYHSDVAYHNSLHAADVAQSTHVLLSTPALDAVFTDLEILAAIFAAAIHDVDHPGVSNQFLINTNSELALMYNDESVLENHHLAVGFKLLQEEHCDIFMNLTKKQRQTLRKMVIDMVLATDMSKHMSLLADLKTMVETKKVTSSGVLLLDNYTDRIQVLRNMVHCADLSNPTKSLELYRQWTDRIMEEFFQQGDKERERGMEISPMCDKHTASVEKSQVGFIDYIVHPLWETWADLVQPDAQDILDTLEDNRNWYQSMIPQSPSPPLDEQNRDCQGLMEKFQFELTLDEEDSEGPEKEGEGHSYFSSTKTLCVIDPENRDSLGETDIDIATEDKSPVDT
Chain of Ubiquitin carboxyl-terminal hydrolase 1 (Homo sapiens) (O94782 whole entry, looked up): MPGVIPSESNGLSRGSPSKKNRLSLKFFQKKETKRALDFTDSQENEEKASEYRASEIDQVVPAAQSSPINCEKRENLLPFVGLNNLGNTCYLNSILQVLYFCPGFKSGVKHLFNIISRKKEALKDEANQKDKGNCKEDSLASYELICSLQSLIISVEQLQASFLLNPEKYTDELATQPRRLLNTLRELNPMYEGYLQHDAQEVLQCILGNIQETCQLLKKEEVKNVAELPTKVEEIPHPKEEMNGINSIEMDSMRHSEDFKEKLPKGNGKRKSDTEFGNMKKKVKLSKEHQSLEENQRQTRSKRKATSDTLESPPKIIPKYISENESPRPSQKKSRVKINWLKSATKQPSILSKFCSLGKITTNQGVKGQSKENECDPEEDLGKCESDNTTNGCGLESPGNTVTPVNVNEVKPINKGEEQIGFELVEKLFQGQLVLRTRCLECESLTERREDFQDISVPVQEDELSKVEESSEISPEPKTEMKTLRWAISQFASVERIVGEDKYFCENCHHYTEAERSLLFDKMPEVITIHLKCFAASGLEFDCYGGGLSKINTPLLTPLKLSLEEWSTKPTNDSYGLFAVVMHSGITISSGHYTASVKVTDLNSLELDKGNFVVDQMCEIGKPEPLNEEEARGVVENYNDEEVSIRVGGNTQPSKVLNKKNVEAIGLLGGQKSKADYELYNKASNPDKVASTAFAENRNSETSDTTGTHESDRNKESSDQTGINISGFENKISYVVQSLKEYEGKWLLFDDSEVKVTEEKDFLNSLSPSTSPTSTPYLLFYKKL
Chain of Cytochrome P450 1A2 (Homo sapiens) (P05177 whole entry, looked up): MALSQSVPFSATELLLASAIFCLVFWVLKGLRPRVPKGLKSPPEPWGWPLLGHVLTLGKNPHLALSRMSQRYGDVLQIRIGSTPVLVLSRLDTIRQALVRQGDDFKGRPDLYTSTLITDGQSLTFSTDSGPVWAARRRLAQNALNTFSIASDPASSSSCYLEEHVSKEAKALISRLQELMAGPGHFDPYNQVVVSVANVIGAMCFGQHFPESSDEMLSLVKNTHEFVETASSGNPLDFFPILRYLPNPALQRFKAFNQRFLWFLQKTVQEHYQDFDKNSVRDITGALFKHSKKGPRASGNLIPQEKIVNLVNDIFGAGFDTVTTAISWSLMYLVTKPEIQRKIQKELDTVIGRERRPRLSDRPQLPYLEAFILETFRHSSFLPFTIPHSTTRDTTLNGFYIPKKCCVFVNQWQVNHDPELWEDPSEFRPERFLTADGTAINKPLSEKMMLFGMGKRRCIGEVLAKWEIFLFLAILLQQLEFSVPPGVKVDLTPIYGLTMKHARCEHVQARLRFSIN

COc1ccc(-c2nc3cnc(N4CCN(C)CC4)nc3n(-c3ccc(OC)cc3)c2=O)cc1
active: Potency [3] 15.8 µM | Potency [8] 3.16 µM
inactive: Potency [1] > 11.4 µM | activity change, negative = inhibition [2] 41.4% | Potency [4] > 9.22 µM | Potency [5] > 46 µM | outcome [6] | Potency [7] | activity change, negative = inhibition [9] 3.89% | Potency [10] | Potency [11] | Potency [12] | Potency [13] | Potency [14]
29.8%: max response [9, 20]
28.9%: max response [9, 19]

CN(C)c1ncc2nc(CCc3ccccc3)c(=O)n(C[C@H]3CCCO3)c2n1
active: Potency [14] 39.8 µM
inactive: Potency [1] > 11.4 µM | activity change, negative = inhibition [2] -3.01% | activity change, negative = inhibition [15] -1.26% | activity, negative = inhibition [16] 1.42% | Potency [4] > 9.22 µM | Potency [5] > 46 µM | outcome [6] | Potency [13] | max response [17] 23.4%

COc1ccc(-c2nc3cnc(N4CCNCC4)nc3n(-c3ccc(OC)cc3)c2=O)cc1
15%: max response [9, 19]
inactive: Potency [1] > 11.4 µM | Potency [4] > 9.22 µM | Potency [5] > 46 µM | outcome [6] | Potency [7] | activity change, negative = inhibition [9] 1.3% | Potency [10] | Potency [11] | Potency [12] | Potency [18] | Potency [13] | Potency [14]
15.1%: max response [9, 20]
active: Potency [17] 25.1 µM

COc1cccc(CN2CCN(C(=O)c3ccc(-c4ccccc4)cc3)CC2)c1
inactive: Potency [13] | Potency [14]

CC[C@H](C)[C@H](NC(=O)[C@H](CC(=O)O)NC(=O)[C@H](CC(N)=O)NC(=O)[C@@H](NC(=O)[C@H](CCCNC(=N)N)NC(=O)[C@@H](NC(=O)[C@@H](NC(=O)[C@@H](NC(=O)[C@@H](NC(=O)[C@H](CCCCN)NC(=O)[C@@H](NC(=O)[C@H](CC(C)C)NC(=O)[C@@H](NC(=O)[C@H](CCCCN)NC(=O)[C@@H](NC(=O)[C@H](CC(=O)O)NC(=O)[C@H](CC(=O)O)NC(=O)[C@H](CCC(N)=O)NC(=O)[C@@H](NC(=O)[C@H](CCCCN)NC(=O)[C@H](CCC(N)=O)NC(=O)[C@@H](NC(=O)[C@@H]1CCCN1C(=O)[C@@H](N)C(C)C)[C@@H](C)CC)C(C)C)[C@@H](C)O)[C@@H](C)O)[C@@H](C)CC)[C@@H](C)O)[C@@H](C)CC)C(C)C)[C@@H](C)O)[C@@H](C)CC)C(=O)N[C@@H](CO)C(=O)N[C@@H](Cc1cnc[nH]1)C(=O)N[C@H](C(=O)N[C@@H](CCC(N)=O)C(=O)N[C@@H](CO)C(=O)N[C@H](C(=O)N[C@@H](CO)C(=O)N[C@@H](CO)C(=O)N[C@@H](CCCCN)C(=O)N[C@@H](CCC(N)=O)C(=O)N[C@@H](CCCCN)C(=O)O)C(C)C)[C@@H](C)O (H-VPIQKVQDDTKTLIKTIVTRINDISHTQSVSSKQK-OH)
inactive: activity change, negative = inhibition [13] -4.21% [at 9.46 µM] | activity change, negative = decrease [14] -1.59% [at 9.4 µM] | max response [17] 4.6%
